# Test results: the supplement of paper PMC13380429
# A number with no mark means an inactive call.
# Tested on: Vero E6 infected with SARS-CoV-2
# Assay: inhibition of SARS-CoV-2 cytopathic effect; higher = more antiviral protection, active = above 15
# Details: 48 h
Compound,inhibition of SARS-CoV-2 cytopathic effect (1 nM) [%],inhibition of SARS-CoV-2 cytopathic effect (8.33 nM) [%],inhibition of SARS-CoV-2 cytopathic effect (100 nM) [%],inhibition of SARS-CoV-2 cytopathic effect (833.33 nM) [%],inhibition of SARS-CoV-2 cytopathic effect (10000 nM)
CC[C@@H](C)CNCC(=O)N1CCc2sccc2[C@@H]1COc1cccc(C)c1,2.77,3.61,2.09,1.08,-6.12%
CN(C)Cc1ccc(S(=O)(=O)n2ccc(/C=C/C(=O)NO)c2)cc1 [resminostat],0.52,-2.34,-0.22,-9.24,-24.5%
COCCOC(=O)C1=C(C)NC(C)=C(C(=O)OC(C)C)C1c1cccc([N+](=O)[O-])c1 (stereo not given) [nimodipine],-2.49,-0.07,-1,1.52,1.16%
CN1CCN(c2nc(C3=C(c4c[nH]c5ccccc45)C(=O)NC3=O)c3ccccc3n2)CC1 [sotrastaurin],0.12,1.74,-0.57,-1.82,4.89%
CC(C)(C)Cn1c(N)nc2ccc(-c3[nH]c(C(C)(C)C)nc3-c3ccc(F)cc3)nc21,2.2,-0.57,-1.43,11.8,55.2% (active)
COc1cc2c(cc1OCCCN1CCCC1)N=C(N)C21CCC1,-1.51,0.76,0.57,1.84,1.55%
CC(C)(C)c1ccc2cc(C#N)c(C#N)cc2c1,0.02,1.71,-1.56,0.05,-3.93%
CCOc1ccc(C[C@H]2NC(=O)CCSSC[C@@H](C(=O)N3CCC[C@H]3C(=O)N[C@@H](CCCN)C(=O)NCC(N)=O)NC(=O)[C@H](CC(N)=O)NC(=O)[C@H]([C@@H](C)O)NC(=O)[C@H]([C@@H](C)CC)NC2=O)cc1 [atosiban],1.81,-1.47,-2.35,-0.16,0.37%
CC1(C)O[C@@H]2C[C@H]3[C@@H]4C[C@H](F)C5=CC(=O)C=C[C@]5(C)[C@H]4[C@@H](O)C[C@]3(C)[C@]2(C(=O)CO)O1 [flunisolide],-0.25,0.14,-1.38,-0.29,-0.97%
N=C(N)N/N=C/c1c(Cl)cccc1Cl [guanaben-acetate],-2.82,-0.46,-3.74,-2.55,-1.82%
OC(c1ccccc1)C1CCN(CCc2ccccc2)CC1 (stereo not given),-0.21,1.17,-0.64,-0.54,0.25%
COCCN1CCC(C(=O)NO)(S(=O)(=O)c2ccc(Oc3ccc(OC(F)(F)F)cc3)cc2)CC1,3.42,2.45,2.99,3.32,1.34%
O=C(NC1CCOCC1)c1ccc(-c2cc(-c3c[nH]nc3-c3ccccn3)ccn2)cc1,1,0.61,0.23,4.34,3.89%
CNC(=O)c1cc(Oc2ccc(NC(=O)Nc3ccc(Cl)c(C(F)(F)F)c3)cc2)ccn1 [sorafenib],-0.83,1.38,2.59,2.85,16.4% (active)
CN(C)CCOc1ccc(-c2nc(-c3ccncc3)c(-c3ccc4c(c3)CC/C4=N\O)[nH]2)cc1,-0.13,-0.36,2.34,-0.51,6.82%
Cc1ccc(-c2ncc[nH]2)cc1NC(=O)c1ccc(OCc2ccccn2)cc1,-1.02,-0.95,-2.09,-4.18,-4.54%
c1ccc(CCCCN2CCC(c3ccccc3)CC2)cc1,-1.33,-0.15,2.71,1.08,-0.99%
Nc1nc(Cl)nc2c1ncn2[C@@H]1O[C@H](CO)[C@@H](O)[C@H]1O [2-chloroadenosine],1.66,0.54,-0.34,-0.32,-2.2%
COc1ncc(-c2ccc3c(Nc4cc(Oc5cc(F)cc(F)c5)cc(C(=O)O)c4)c(S(=O)(=O)NC4CC4)cnc3c2)c(OC)n1,0.82,2.2,0.69,2.71,1.3%
CCCn1c(=O)c2[nH]c(-c3cnn(Cc4cccc(C(F)(F)F)c4)c3)nc2n(CC)c1=O,1.43,1.19,2.16,-0.96,0.11%
